# PubChem BioAssay (EPA / NIEHS)
# Where “and” joins values, the source holds several entries; their conditions need not be identical. Equal entries are not always repeated. Calls of active or inactive are those of the source. The calls were made as follows: active = hit-call score of the fitted dose curve at least 0.9, where 1 is the maximum; inactive = score below 0.9.
# Assay: BSK_KF3CT_SRB: Viability Assessment in the BioMAP Diversity Plus: KF3CT Assay (AID 2283069);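 also: fitted for both signal gain and loss against DMSO baseline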
# Settings: primary human keratinocytes with fibroblasts
# Experimental: BSK_KF3CT is a cell-based, multiplexed-readout assay that uses keratinocytes and foreskin fibroblasts, a human skin primary cell co-culture, with measurements taken at 24 hours after chemical dosing in a 96-well plate.BSK_KF3CT_SRB is an assay component measured in the BSK_KF3CT assay. It measures 0.1% sulforhodamine related to cell death using Sulforhodamine staining technology.Data from the assay component BSK_KF3CT_SRB was analyzed into 1 assay endpoint. This assay endpoint, BSK_KF3CT_SRB, was analyzed with bidirectional fitting relative to DMSO as the negative control and baseline of activity. Using a type of viability reporter, gain or loss-of-signal activity can be used to understand changes in the signaling. Furthermore, this assay endpoint can be referred to as a primary readout, because this assay has produced multiple assay endpoints where this one serves a signaling function. To generalize the intended target to other relatable targets, this assay endpoint is annotated to the cell morphology intended target family, where the subfamily is cell conformation.
# The levels of cell surface (or secreted, indicated by the prefix "s") biomarker endpoints were measured by ELISA. Overt cytotoxicity to cells in confluent adherent cultures (all systems other than the BT system) was assessed by measuring total protein levels using sulforhodamine B (SRB) staining in parallel cultures at the time of biomarker measurements, indicated as SRB endpoints. For proliferation assays for adherent cell types, individual cell types are cultured at sub-confluence and relative cell numbers quantified by SRB staining at time points optimized for each system (48 h: 3C and CASM3C systems; 72 h: BT and HDF3CGF systems; 96 h: SAg system). SRB was performed by staining cells with 0.1% SRB after fixation with 10% TCA and reading wells at 560 nm.Viability and proliferation of PBMC (T cells) was quantified by Alamar Blue reduction for the SAg and BT systems. For PBMC viability (referred to as PBMC Cytotoxicity within the assay endpoint names), cells were plated (75,000/well in a 96-well plate) and then chemical samples added for 1 h before addition of activators, SEB and TSST-1 (20 ng/mL final concentration each). Cells were incubated for 90 h. Then, Alamar Blue (20 uL/well) (Invitrogen, Cat DAL1100) was added for 6 h, and the plates were read with a fluorescence microplate reader at 546/580 nm (excitation/emission). For PBMC proliferation, cells were plated and activated as above but incubated for only 16 h prior to addition of Alamar Blue. Plates were read after 6 h.
SMILES,outcome,AC50
ClC(Cl)c1ccccc1,inactive,
c1cc2c3c(cccc3c1)CC2,inactive,
O=C(O)C(F)(F)OC(F)(F)C(F)(F)OC(F)(F)C(=O)O,inactive,
OCC(F)(F)OC(F)(F)C(F)(F)OC(F)(F)C(F)(F)OC(F)(F)F,,48.3 µM (active) and 48.1 µM (active)
c1ccc2c(c1)Nc1ccccc1S2,inactive,
Cc1c([N+](=O)[O-])cc2c(c1[N+](=O)[O-])C(C)(C)CC2(C)C,inactive,
c1ccc(OP(Oc2ccccc2)Oc2ccccc2)cc1,inactive,
O=c1ssc(Cl)c1Cl,,2.83 µM (active)
CSC(C)(C)C=NO,inactive,
Nc1ccc2ccccc2c1,inactive,
O=P(OCC(Br)CBr)(OCC(Br)CBr)OCC(Br)CBr (stereo not given),inactive,
OCC(F)(F)OC(F)(F)C(F)(F)OC(F)(F)C(F)(F)OC(F)(F)CO,inactive,
O=C(O)C=CC(F)(C(F)(F)F)C(F)(F)F,inactive,
O=C(O)C(F)(F)OC(F)(F)C(F)(F)OC(F)(F)F,inactive,
O=C(O)C1C(C(=O)O)C2(Cl)C(Cl)=C(Cl)C1(Cl)C2(Cl)Cl (stereo not given),inactive,
COP(=O)(CCC(=O)NCO)OC,inactive,
CCCCCCCc1ccc(O)cc1,,30.7 µM (active)
C=CC(=O)OCC(F)(F)C(F)F,inactive,
CCNc1nc(Cl)nc(NC(C)(C)C)n1,inactive,
ClC(Cl)(Cl)c1ccccc1,inactive,

SMILES,outcome,AC50
CC(Cl)(Cl)C(=O)O,inactive,
OCC1CO1 (stereo not given),inactive,
OCC(F)(F)OC(F)(F)C(F)(F)OC(F)(F)CO,inactive,
COP(=O)(O)OC,inactive,
Cc1ccc2c(c1N)C(=O)c1ccccc1C2=O,inactive,
NC(=O)C(F)(F)C(F)(F)F,inactive,
CCN(CC)c1ccccc1,inactive,
N#Cc1cc([N+](=O)[O-])ccc1N,inactive,
CCOP(=S)(NC(C)C)Oc1ccccc1C(=O)OC(C)C (stereo not given),inactive,
c1nc[nH]n1,inactive,
N#Cc1c(-c2ccc(Cl)cc2)[nH]c(C(F)(F)F)c1Br,inactive,
c1ccc2c(c1)sc1ccccc12,inactive,
CCOP(=S)(OCC)SCSc1ccc(Cl)cc1,inactive,
O=P1(N(CCCl)CCCl)NCCCO1 (stereo not given),inactive,
O=P(Oc1ccccc1)(Oc1ccccc1)Oc1ccccc1,inactive,
O=S1(=O)OCC2C(CO1)C1(Cl)C(Cl)=C(Cl)C2(Cl)C1(Cl)Cl (stereo not given),inactive,
CN(C)C(=O)Cl,inactive,
CCCCN(CCCC)N=O,inactive,
COCCOCCO,inactive,
COP(N)(=S)OC,inactive,
